Measured values as given in PubChem BioAssay.
Where “and” joins values, the source holds several entries; their conditions need not be identical. Equal entries are not always repeated. A number with no mark means an inactive call. Calls of active or inactive are those of the source. Rule as the data show it, unless noted: active = inhibition above about 28%; inactive = the rest.

Target: Single-stranded DNA-binding protein (Escherichia coli (strain K12)) (UniProt P0AGE0)
Assay: SSB-ssDNA binding inhibitors – biochemical, fluorescence polarization, NIH Clinical Collection, counter-screen for HCV NS3 helicase inhibitor project (AID 743271)
Settings: E. coli SSB-DNA binding, active compounds read high, concentration not given here
In the case of O=c1[nH]cc(F)c(=O)[nH]1, the inhibition is reported as -0.48%.
With CCc1nc(N)nc(N)c1-c1ccc(Cl)cc1 the inhibition was 1.81%.
Compound CCc1cccc2c3c([nH]c12)C(CC)(CC(=O)O)OCC3 (configuration not stated) has an inhibition of -2%.
For Nc1ncn([C@@H]2O[C@H](CO)[C@@H](O)[C@H]2O)c(=O)n1, the inhibition was 4.86%.
For Cc1ccccc1C(OCCN(C)C)c1ccccc1 (configuration not stated), the inhibition was -0.48% and -2.76%.
For Cc1ccc(C)c(OCCCC(C)(C)C(=O)O)c1, the inhibition was 1.05%.
Compound NC(=O)c1cnccn1 has an inhibition of -2.76%.
With CCCCCCNC(=O)n1cc(F)c(=O)[nH]c1=O the inhibition was 1.44%.
COC1=CC(=O)C[C@@H](C)[C@]12Oc1c(Cl)c(OC)cc(OC)c1C2=O gave an inhibition of -3.53%.
In the case of Cc1ncc([N+](=O)[O-])n1CC(C)O (configuration not stated), the inhibition is reported as 6.83%.
Compound N[C@@H](C(=O)N[C@@H]1C(=O)N2C(C(=O)O)=C(Cl)CS[C@H]12)c1ccccc1 has an inhibition of 1.97%.
In the case of CO[C@@]1(NC(=O)Cc2cccs2)C(=O)N2C(C(=O)O)=C(COC(N)=O)CS[C@@H]21, the inhibition is reported as 27.7% (active).
Work on OCCN1CCN(CCCN2c3ccccc3Sc3ccc(C(F)(F)F)cc32)CC1 yielded an inhibition of 5.91%.
For CN(C)CCOC(c1ccc(Cl)cc1)c1ccccn1 (configuration not stated), the inhibition was -3.53%.
With Cc1onc(-c2c(Cl)cccc2Cl)c1C(=O)N[C@@H]1C(=O)N2[C@@H]1SC(C)(C)[C@@H]2C(=O)O the inhibition was -0.48%.
Work on COc1cc2nc(N(C)CCCNC(=O)C3CCCO3)nc(N)c2cc1OC (configuration not stated) yielded an inhibition of -3.95%.
NS(=O)(=O)c1cc(C2(O)NC(=O)c3ccccc32)ccc1Cl (configuration not stated) gave an inhibition of 1.05%.
Work on CN(C)CCc1c[nH]c2ccc(C[C@H]3COC(=O)N3)cc12 yielded an inhibition of -4.33%.
Work on Cc1ccc(-c2cc(C(F)(F)F)nn2-c2ccc(S(N)(=O)=O)cc2)cc1 yielded an inhibition of -0.48%.
For O=S(=O)(O)CCS, the inhibition was -2.76%.
Work on C/C=C/C(=O)N(CC)c1ccccc1C yielded an inhibition of -2.41%.
Work on COc1ccc(OC)c(C(O)CNC(=O)CN)c1 (configuration not stated) yielded an inhibition of -2.76%.
Cn1cnc([N+](=O)[O-])c1Sc1ncnc2nc[nH]c12 gave an inhibition of -2.76%.
With c1ccc2[nH]c(-c3cscn3)nc2c1 the inhibition was -0.48%.
CCCNCC(O)COc1ccccc1C(=O)CCc1ccccc1 (configuration not stated) showed an inhibition of -2%.
Compound NC(=O)N1c2ccccc2CC(=O)c2ccccc21 has an inhibition of -2.41%.
With Cc1cn([C@H]2C[C@H](N=[N+]=[N-])[C@@H](CO)O2)c(=O)[nH]c1=O the inhibition was -2.76%.
For CN(CCOc1ccc(CC2SC(=O)NC2=O)cc1)c1ccccn1 (configuration not stated), the inhibition was 4.52% and -0.87%.
COc1ccccc1OCC(O)COC(N)=O (configuration not stated) gave an inhibition of -1.24%.
Work on OC(CCN1CCCC1)(c1ccccc1)C1CCCCC1 (configuration not stated) yielded an inhibition of -3.53%.
Work on COC(=O)Nc1nc2ccc(C(=O)c3ccccc3)cc2[nH]1 yielded an inhibition of -8.87%.
Compound CN1CCCC(n2nc(Cc3ccc(Cl)cc3)c3ccccc3c2=O)CC1 (configuration not stated) has an inhibition of 0.67%.
For NCc1ccc(S(N)(=O)=O)cc1, the inhibition was 1.05%.
For Clc1ccc2c(c1)C(N1CCNCC1)=Nc1ccccc1O2, the inhibition was -1.24%.
For CC(C)(C)NCC(O)COc1cccc2c1C[C@H](O)[C@H](O)C2 (some centres not stated), the inhibition was 0.29%.
NS(=O)(=O)c1cc2c(cc1Cl)NC=NS2(=O)=O showed an inhibition of -1.24%.

Test system: not listed separately
Assay: compounds distorting NS3 helicase fluorescence signal – biochemical, NIH Clinical Collection, artefact control for HCV NS3 helicase inhibitor project (AID 743272; call rule not given here;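 also: HCV NS3 helicase with a Cy5 labelled single stranded DNA probe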)
Settings: fluorescence interference counterscreen, HCV NS3 helicase assay; active compounds read low
Work on O=c1[nH]cc(F)c(=O)[nH]1 yielded a fluorescence ratio of 0.92.
CCc1nc(N)nc(N)c1-c1ccc(Cl)cc1 gave a fluorescence ratio of 0.94.
For CCc1cccc2c3c([nH]c12)C(CC)(CC(=O)O)OCC3 (configuration not stated), the fluorescence ratio was 1.02.
In the case of Nc1ncn([C@@H]2O[C@H](CO)[C@@H](O)[C@H]2O)c(=O)n1, the fluorescence ratio is reported as 1.04.
In the case of Cc1ccccc1C(OCCN(C)C)c1ccccc1 (configuration not stated), the fluorescence ratio is reported as 0.88 and 1.01.
Cc1ccc(C)c(OCCCC(C)(C)C(=O)O)c1 showed a fluorescence ratio of 0.96.
Work on NC(=O)c1cnccn1 yielded a fluorescence ratio of 0.96.
For CCCCCCNC(=O)n1cc(F)c(=O)[nH]c1=O, the fluorescence ratio was 0.97.
For COC1=CC(=O)C[C@@H](C)[C@]12Oc1c(Cl)c(OC)cc(OC)c1C2=O, the fluorescence ratio was 1.
Work on Cc1ncc([N+](=O)[O-])n1CC(C)O (configuration not stated) yielded a fluorescence ratio of 1.
N[C@@H](C(=O)N[C@@H]1C(=O)N2C(C(=O)O)=C(Cl)CS[C@H]12)c1ccccc1 gave a fluorescence ratio of 0.91.
Compound CO[C@@]1(NC(=O)Cc2cccs2)C(=O)N2C(C(=O)O)=C(COC(N)=O)CS[C@@H]21 has a fluorescence ratio of 1.01.
For OCCN1CCN(CCCN2c3ccccc3Sc3ccc(C(F)(F)F)cc32)CC1, the fluorescence ratio was 0.82.
Work on CN(C)CCOC(c1ccc(Cl)cc1)c1ccccn1 (configuration not stated) yielded a fluorescence ratio of 1.03.
In the case of Cc1onc(-c2c(Cl)cccc2Cl)c1C(=O)N[C@@H]1C(=O)N2[C@@H]1SC(C)(C)[C@@H]2C(=O)O, the fluorescence ratio is reported as 1.03.
For COc1cc2nc(N(C)CCCNC(=O)C3CCCO3)nc(N)c2cc1OC (configuration not stated), the fluorescence ratio was 1.02.
NS(=O)(=O)c1cc(C2(O)NC(=O)c3ccccc32)ccc1Cl (configuration not stated) showed a fluorescence ratio of 1.
In the case of CN(C)CCc1c[nH]c2ccc(C[C@H]3COC(=O)N3)cc12, the fluorescence ratio is reported as 1.
Cc1ccc(-c2cc(C(F)(F)F)nn2-c2ccc(S(N)(=O)=O)cc2)cc1 gave a fluorescence ratio of 1.02.
O=S(=O)(O)CCS showed a fluorescence ratio of 1.
Work on C/C=C/C(=O)N(CC)c1ccccc1C yielded a fluorescence ratio of 1.02.
Work on COc1ccc(OC)c(C(O)CNC(=O)CN)c1 (configuration not stated) yielded a fluorescence ratio of 1.02.
With Cn1cnc([N+](=O)[O-])c1Sc1ncnc2nc[nH]c12 the fluorescence ratio was 0.99.
Work on c1ccc2[nH]c(-c3cscn3)nc2c1 yielded a fluorescence ratio of 0.97.
In the case of CCCNCC(O)COc1ccccc1C(=O)CCc1ccccc1 (configuration not stated), the fluorescence ratio is reported as 0.99.
In the case of NC(=O)N1c2ccccc2CC(=O)c2ccccc21, the fluorescence ratio is reported as 0.97.
Cc1cn([C@H]2C[C@H](N=[N+]=[N-])[C@@H](CO)O2)c(=O)[nH]c1=O showed a fluorescence ratio of 1.04.
With CN(CCOc1ccc(CC2SC(=O)NC2=O)cc1)c1ccccn1 (configuration not stated) the fluorescence ratio was 1.01 and 0.96.
With COc1ccccc1OCC(O)COC(N)=O (configuration not stated) the fluorescence ratio was 1.
OC(CCN1CCCC1)(c1ccccc1)C1CCCCC1 (configuration not stated) gave a fluorescence ratio of 1.03.
COC(=O)Nc1nc2ccc(C(=O)c3ccccc3)cc2[nH]1 gave a fluorescence ratio of 0.98.
With CN1CCCC(n2nc(Cc3ccc(Cl)cc3)c3ccccc3c2=O)CC1 (configuration not stated) the fluorescence ratio was 0.97.
NCc1ccc(S(N)(=O)=O)cc1 showed a fluorescence ratio of 1.01.
For Clc1ccc2c(c1)C(N1CCNCC1)=Nc1ccccc1O2, the fluorescence ratio was 0.96.
CC(C)(C)NCC(O)COc1cccc2c1C[C@H](O)[C@H](O)C2 (some centres not stated) gave a fluorescence ratio of 0.9.
Work on NS(=O)(=O)c1cc2c(cc1Cl)NC=NS2(=O)=O yielded a fluorescence ratio of 0.94.
